The values below come from PubChem BioAssay (NCATS).

Inconclusive results are not listed. Values without a mark were called inactive. The source made the active and inactive calls. The call rests on the fitted dose curve; in most records, active means well fitted inhibition curve with a large enough effect; inconclusive means small, poorly fitted or top-dose-only effect; inactive means flat fitted curve, though single readings scatter.
On the % scale 0 is the no-effect control and ±100 the full control effect.

Sequence of Calcium and integrin-binding protein 1 (Homo sapiens) (Q99828 whole entry, looked up): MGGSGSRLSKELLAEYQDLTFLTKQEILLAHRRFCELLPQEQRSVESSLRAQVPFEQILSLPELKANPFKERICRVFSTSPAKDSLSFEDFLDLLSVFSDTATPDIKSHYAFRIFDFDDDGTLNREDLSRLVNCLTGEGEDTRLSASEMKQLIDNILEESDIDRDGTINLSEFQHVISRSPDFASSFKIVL

In the assay the target is Calcium and integrin-binding protein 1 (Homo sapiens) (UniProt Q99828). In words: Primary qHTS for Identification of Calcium Integrin Binding Protein 1 (CIB1) Competitor (AID 1508620).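 Further: GST tagged CIB1 binding a fluorescein labelled alphaIIb integrin peptide tracer; top concentration of the series differs between compounds.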 The following applies: CIB1-GST / FITC-alphaIIb peptide fluorescence polarization; series mostly up to 57.7 µM; activity change, negative = inhibition: at the top concentration. The text has this:
Assay Provider: Ulhas P. Naik, PhD Sidney Kimmel Medical College Thomas Jefferson University, Philadelphia, PA Primary function of platelets is to maintain hemostasis. At the site of vascular injury, platelets adhere to adhesive proteins such as collagen and von Willebrand factor. Adherent platelets are activated and generate soluble platelet agonists such as thrombin, ADP and thromboxane A2. Following exposure of circulating platelets to these agonists, results in platelet shape change, granule secretion and activation of platelet integrin alphaIIb-beta3. Ligand binding to activated integrin alphaIIb-beta3 triggers outside-in signaling, leading to platelet aggregation, stabilization of platelet plug, and clot retraction. Upon atherosclerotic plaque rupture also causes platelet plug formation, which underlies a number of cardiovascular diseases such as myocardial infraction and stroke. A number of anti-platelet drugs such as aspirin, clopidogrel, prasugrel, vorapaxar, and eptifibatide are currently available to prevent the thrombotic complications. However, these anti-platelet agents have several limitations including inherent variability in individual responses, developing resistance, and serious bleeding side effects. For these reasons they are not suitable for long-term protection. Based on the experiences with current anti-platelet drugs, it appears that the most useful therapeutic approach is to intersect the secondary responses such as integrin outside-in signaling or recruitment of platelets by TxA2 and secreted ADP. Compounds, which can largely preserve the primary hemostatic function of platelets but inhibit secondary response will be most desired therapeutic agents for treatment of cardiovascular disease. CIB1 is a calcium integrin binding protein, which specifically interact with the alphaIIb subunit of integrin alphaIIb-beta3. Binding of CIB1 to alphaIIb regulates the outside-in signaling in platelets, which is needed for thrombus stabilization and thrombus growth. […] Therefore, we propose that discovery of a small molecule that can prevent the association of CIB1 and alphaIIb-beta3 will be a potential anti-platelet agent that can block the thrombus formation without undue effect on hemostasis. Reference: [1] Naik MU, Nigam A, Manrai P, et al. CIB1 deficiency results in impaired thrombosis: the potential role of CIB1 in outside-in signaling through integrin alpha IIb beta 3. J Thromb Haemost.
PROTOCOL TABLES SEQUENCE No. (1, 2, 3, etc.); […] (e.g., Cells, Incubation, Reagent, etc.); VALUE and DESCRIPTION. 1; Reagent; 3 uL; Protein or buffer (4/3x) 2; Compound; 46 nL; Control inhibitor / compound library 3; Time; 15 min; Room temperature incubation 4; Reagent; 1 uL; Fluorescent labeled peptide (4x) 5; Time; 1000 rpm; Centrifuge 6; Time; 15 min; Room temperature incubation 7; Detection; Ex 480/ Em 540; ViewLux Fluorescence Read NOTES (numbers refer to sequence above) 1; Protein Mixture: C1B1-GST (final concentrations of 1 uM). […] 3; Room temperature incubation. 4; Fluorescent Labeled Peptide: FITC-aIIb (final concentration of 100 nM). Sequence of alphaIIb peptide: Acetyl-[…]-FITC (purity is 95.83%). 5; Centrifuge 1000 rpm (164 g) for 15 seconds. 6; Room temperature incubation. 7; ViewLux Fluorescent Polization Read: excitation = 480(20) / emission = 540(25) S and P; FITC Dichroic mirror.
In the case of `Fc1ccc(Cl)cc1-c1nc(Nc2ccncc2)c2nccnc2n1`, the “activity change, negative = inhibition” value was -8.4%.

For `O=C(Nc1nc2ccccc2n1CCN1CCOCC1)c1cccc([N+](=O)[O-])c1`, the “activity change, negative = inhibition” value was -14.6%.

For the molecule `Cc1n[nH]c(C)c1Cc1sc2c(c1C(=O)N1C[C@H](O)CO1)c(=O)n(C)c(=O)n2CC(C)C`, the outcome was inactive.

As to `COc1ccccc1[C@H](c1cccc2ccccc12)[C@@](C)(C#N)C(=O)N1CCC(c2cccc(C(F)(F)F)c2)CC1`, the “activity change, negative = inhibition” value was 1.94% [at 114 µM].

`Cc1ccc(NC(=O)c2cccc(C(C)(C)C#N)c2)cc1Nc1ccc2ncn(C)c(=O)c2c1`: the “activity change, negative = inhibition” value was -6.36%.

Consider `CC(=O)NC(C)c1ccc(Oc2ccc(OC(C)C)cc2)cc1` (stereo not given), for which the “activity change, negative = inhibition” value is 1.93% [at 228 µM].

For `OC(CN1CCC(Cc2ccc(F)cc2)CC1)c1ccc(Cl)cc1` (stereo not given), the result was inactive.

In the case of `N#CC[C@H](C1CCCC1)n1cc(-c2ncnc3[nH]ccc23)cn1`, the outcome was inactive.

On to `C[C@@H]1CN(Cc2ccc(F)cc2)[C@@H](C)CN1C(=O)c1cc2c(C(=O)C(=O)N(C)C)cn(C)c2cc1Cl`, for which the outcome was inactive.

Regarding `COc1c(Cl)cc2c([nH]c3cnccc32)c1NC(=O)c1cccnc1C`, the outcome was inactive.

Consider `O=C1CCCC2=C1C(c1[nH]ncc1Cl)N=C(Nc1nc3ccccc3o1)N2` (stereo not given), for which the result was inactive.

As to `O=S(=O)(N=Cc1c(O)ccc2ccccc12)c1cccs1`, the “activity change, negative = inhibition” value is -3.62%.

`CNC[C@H](O)c1cccc(O)c1`: the result was inactive.

Consider `CCc1cc(Nc2nccc(-c3c(-c4ccc(OC)c(C(=O)Nc5c(F)cccc5F)c4)nc4ccccn34)n2)c(OC)cc1N1CCC(N2CCN(S(C)(=O)=O)CC2)CC1`, for which the result was inactive.

For the molecule `O=C(C1CC1)N1CC[C@@H](Cn2c(-c3ccc(-c4ccc5occc5c4)cc3)nc3cnccc32)C1`, the “activity change, negative = inhibition” value is -6.93% [at 114 µM].

With `Oc1cccc(-c2nc(N3CCOCC3)c3oc4ncccc4c3n2)c1`, the “activity change, negative = inhibition” value is -1.61% [at 114 µM].

With `COc1cc(Oc2ccnc3cc(OC)c(OC)cc23)ccc1NC(=O)NC(C)c1nccs1` (stereo not given), the result was inactive.

Regarding `C#Cc1cccc(Nc2ncnc3cc(OCCOC)c(OCCOC)cc23)c1`, the outcome was inactive.

As to `CNC(=O)c1ccccc1Sc1ccc2c(/C=C/c3ccccn3)n[nH]c2c1`, the outcome was inactive.

In the case of `CS(=O)(=O)c1ccc(C(=O)Nc2ccc(Cl)c(-c3ccccn3)c2)c(Cl)c1`, the outcome was inactive.

As for `OCCC#Cc1nc(-c2ccc(F)cc2)c(-c2ccncc2)n1CCCc1ccccc1`, the “activity change, negative = inhibition” value was -2.35%.

Take `CCOc1ccn(-c2ccc(F)cc2)c(=O)c1C(=O)Nc1ccc(Oc2ccnc(N)c2Cl)c(F)c1`: the result was inactive.

`OC[C@H](Cc1ccccc1)Nc1nc(Oc2ccc3c(c2)CCC3)nc2c1ncn2Cc1ccc(-c2ccccc2)cc1`: the “activity change, negative = inhibition” value was 0.172%.

Consider `S=C(NCc1ccc2c(c1)OCO2)N1CCN(c2ncnc3c2oc2ccccc23)CC1`, for which the outcome was inactive.

With `Cc1ccc(-n2nc(C(C)(C)C)cc2NC(=O)Nc2ccc(OCCN3CCOCC3)c3ccccc23)cc1`, the “activity change, negative = inhibition” value is -17.2%.

Regarding `Nc1nc2[nH]cc(CCc3ccc(C(=O)N[C@@H](CCC(=O)O)C(=O)O)cc3)c2c(=O)[nH]1`, the “activity change, negative = inhibition” value was -4.1%.

Consider `NCCc1ccc(O)c(O)c1`, for which the outcome was inactive.

Regarding `COc1ccc(-c2c(-c3ccc(O)cc3O)n[nH]c2C)cc1`, the “activity change, negative = inhibition” value is -2.12% [at 114 µM].

On to `Clc1ccc(Nc2nnc(Cc3ccncc3)c3ccccc23)cc1`, for which the result was inactive.

Take `COc1ccc([C@@H]2CC(=O)c3c(O)cc(O[C@@H]4O[C@H](CO[C@@H]5O[C@@H](C)[C@H](O)[C@@H](O)[C@@H]5O)[C@@H](O)[C@H](O)[C@@H]4O)cc3O2)cc1O`: the outcome was inactive.

`CN(C)c1ccc(C2Nc3ccc4ccccc4c3C3=C2C(=O)CC(C)(C)C3)cc1Br` (stereo not given): the result was inactive.

In the case of `c1ccc([C@H]2CN3CCSC3=N2)cc1`, the result was inactive.

As to `CC1(C)Cc2c(-c3ccccc3)c(-c3ccc(Cl)cc3)c(CC(=O)O)n2C1`, the outcome was inactive.

With `CCOC(=O)N1CCC(=C2c3ccc(Cl)cc3CCc3cccnc32)CC1`, the outcome was inactive.

As for `Nc1ncnc2nc(-c3ccc(N4CCOCC4)nc3)cc(-c3cccc(Br)c3)c12`, the “activity change, negative = inhibition” value was -1.49%.

As to `O=C(O)COCCN1CCN(C(c2ccccc2)c2ccc(Cl)cc2)CC1` (stereo not given), the result was inactive.

Regarding `N[C@@H]1CONC1=O`, the outcome was inactive.

For `CC(C[N+](C)(C)C)OC(N)=O` (stereo not given), the result was inactive.

For the molecule `CC[C@@H](C)[C@H](NC(=O)[C@H](CC1CCCCC1)NC(=O)c1ccno1)C(=O)N1CCC2(CCc3ccccc32)CC1`, the result was inactive.

As to `NC(N)=NC(=O)c1nc(Cl)c(N)nc1N`, the result was inactive.
